# Data reported in PubChem BioAssay AID1259420 (Broad Institute, 2018).
# Where “and” joins values, the source holds several entries; their conditions need not be identical. Equal values may be shown once. The campaign covered roughly 1,000 compounds. About 250 (25%) were called active. Another 31% or so got no clear call; they are omitted. These entries were drawn from the full list. Measured potencies and affinities stand elsewhere. Unmarked numbers belong to inactive results. No rule for the calls is given here.
# Test: compound activity on host-cell Toxoplasma growth – dose response (AID 1259420);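 also: host cells were HeLa; final incubation lasted 72 hours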
# Details: Toxoplasma gondii growth in host cells, no IFN-gamma
structure (smiles),measurement,setting,value
CC(=O)NC1=NN(C(C)=O)C(C)(c2ccccc2)S1 (stereo unspecified),max activity,at 19.5 µM unless noted,5.61% [at 0.16 µM]
COc1ccccc1C#Cc1ccc([C@H]2[C@H](CO)N3CCCCN(C(=O)C4CCC4)C[C@@H]23)cc1,max activity,at 10 µM,11.5%
same,max activity,at 19.5 µM,-7.69%
CN(C)CCNC(=O)c1ccc2onc(-c3coc(C4CC4)n3)c2c1,max activity,at 19.5 µM unless noted,24.6%
COc1ccccc1Cn1ncc2c1CCCC2NC(=O)c1cc(-c2cccs2)no1 (stereo unspecified),max activity,at 19.5 µM unless noted,11.7% [at 1.2 µM]
O=C(C1CCOCC1)N1CC(=O)N2[C@H](C1)[C@@H](c1ccc(/C=C/c3ccccc3)cc1)[C@@H]2CO,max activity,at 19.5 µM unless noted,10.5% [at 0.6 µM]
O=C(C1CCC1)N1CC(=O)N2[C@H](CO)[C@H](c3ccc(Br)cc3)[C@H]2C1,max activity,at 19.5 µM unless noted,-11.4% [at 10 µM]
Cc1nc(Cn2cnc(-c3nc(C(=O)NCc4cc(F)cc(F)c4)c4ccccn34)c2)cs1,max activity,at 19.5 µM unless noted,15.4%
COC(=O)c1sccc1S(=O)(=O)N[C@@H]1CC[C@@H](N)C1,max activity,at 19.5 µM unless noted,-5.2%
CN(c1ccccc1)c1ccc2ccc(C(=O)N3CCCC3)cn12,max activity,at 19.5 µM unless noted,-21% [at 0.16 µM]
O=C(c1ccc(F)cc1)N1c2ccccc2Sc2ccc(C(F)(F)F)cc21,max activity,at 19.5 µM unless noted,12.1% [at 10 µM]
O=C(NC1CCCC1)N1CCCCN2[C@@H](CO)[C@@H](c3ccc(-c4cccnc4)cc3)[C@@H]2C1,max activity,at 19.5 µM unless noted,-13.7% [at 2.6 µM]
CCc1ccc(S(=O)(=O)N2CCC3(CCC(C(=O)N4CCCC4)O3)CC2)cc1 (stereo unspecified),max activity,at 19.5 µM unless noted,-11.2% [at 1.2 µM]
CN1C(=O)c2cc(NC(=O)Cc3cccs3)ccc2OC[C@@H]2O[C@H](CC(=O)NCC3CCCCC3)CC[C@@H]21,max activity,at 19.5 µM unless noted,9.14% [at 0.6 µM]
COc1cccc(C(=O)Nc2ccc3c(c2)C(=O)N(C)[C@@H]2CC[C@H](CC(=O)N[C@H](C)c4ccccc4)O[C@@H]2CO3)c1,max activity,at 19.5 µM unless noted,-19.3% [at 1.2 µM]
CN1C(=O)c2cc(NC(=O)Cc3cccs3)ccc2OC[C@@H]2O[C@H](CC(=O)N[C@H]3CCN(Cc4ccccc4)C3)CC[C@@H]21,max activity,at 19.5 µM unless noted,35.3% and 9.67%
CN1C(=O)c2cc(NC(=O)Cc3cccs3)ccc2OC[C@@H]2O[C@H](CC(=O)N[C@@H]3CCN(Cc4ccccc4)C3)CC[C@@H]21,max activity,at 19.5 µM unless noted,32%
Cc1ccccc1-c1ccc([C@H]2[C@H](CO)N3CCCCN(S(=O)(=O)Cc4ccccc4)C[C@@H]23)cc1,max activity,at 19.5 µM unless noted,27%
O=C(NCC1CC1)C1CN(C(=O)c2ccoc2)CC12CCOCC2 (stereo unspecified),max activity,at 19.5 µM unless noted,10.2% [at 0.16 µM]
CS(=O)(=O)N1CC(=O)N2[C@H](C1)[C@@H](c1ccc(C#CCC3CCCC3)cc1)[C@@H]2CO,max activity,at 19.5 µM unless noted,17.8% [at 0.3 µM]
Cc1ccccc1S(=O)(=O)N1CC[C@H]2[C@H](CO)Nc3ccc(-c4ccc(F)cc4)cc3[C@H]21,max activity,at 19.5 µM unless noted,-15.5% [at 5 µM]
CC(C)CNC(=O)C1Cn2ccnc2C2(CCN(c3ncccn3)CC2)O1 (stereo unspecified),max activity,at 19.5 µM unless noted,-6.18%
Fc1cccc(CN2CCC3(CC2)CC(OCC2CC2)CO3)c1 (stereo unspecified),max activity,at 19.5 µM unless noted,-29.4% [at 10 µM]
COc1cccc(-c2nn(CC3CC3)c3c2[C@@H]2CN(C(=O)c4ccccc4)C[C@@H]2C3)c1,max activity,at 19.5 µM unless noted,29.4%
O=C(Cc1cccnc1)N1CC(=O)N2[C@H](CO)[C@H](c3ccc(/C=C/c4ccccc4)cc3)[C@@H]2C1,max activity,at 19.5 µM unless noted,-6.67% [at 10 µM]
COCC(=O)N1CC(=O)N2[C@H](CO)[C@@H](c3ccc(-c4ccccc4F)cc3)[C@H]2C1,max activity,at 19.5 µM unless noted,10.5% [at 0.3 µM]
O=C(Cc1cccnc1)N1CC(=O)N2[C@H](CO)[C@@H](c3ccc(/C=C/c4ccccc4)cc3)[C@H]2C1,max activity,at 19.5 µM unless noted,15.6%
O=C(Cc1cccnc1)N1CC(=O)N2[C@H](CO)[C@@H](c3ccc(/C=C/c4ccccc4)cc3)[C@@H]2C1,max activity,at 19.5 µM unless noted,14.8%
Cc1ccccc1-c1ccc([C@@H]2[C@H](CO)N3C(=O)CN(C(=O)c4ccncc4)C[C@@H]23)cc1,max activity,at 19.5 µM unless noted,13%
COC(=O)/C=c1\sc2nc(=O)c(C)nn2c1=O,max activity,at 19.5 µM unless noted,-11.2% [at 10 µM]
Cc1cccc(S(=O)(=O)N2CCc3nc(-c4cnn(C)c4)nc(NC4CC4)c3C2)c1,max activity,at 19.5 µM unless noted,-22.6% [at 1.2 µM]
Cc1nc(N2CCCC2)nc2c1CCN(S(=O)(=O)c1ccccc1)CC2,max activity,at 19.5 µM unless noted,-5.81% [at 10 µM]
COc1ccccc1-c1ccc(C2[C@@H]3CN(S(=O)(=O)c4ccc(C)cc4)C[C@H]2N3)cc1 (stereo partly specified),max activity,at 19.5 µM unless noted,22.8%
COc1ccc(S(=O)(=O)N2CCC(c3nc4ccc(-c5ccncc5)cn4n3)CC2)cc1,max activity,at 19.5 µM unless noted,-32.4% [at 10 µM]
CC(C)(C)NC(=O)[C@@H]1CC2CCCCC2CN1C[C@@H](O)[C@H](Cc1ccccc1)NC(=O)[C@H](CC(N)=O)NC(=O)c1ccc2ccccc2n1 (stereo partly specified),max activity,at 19.5 µM unless noted,-8.44%
CC/C(=C(\c1ccccc1)c1ccc(OCCN(C)C)cc1)c1ccccc1,max activity,at 19.5 µM unless noted,22.1%
CCCNC(=O)c1cc(-c2ccn(CC3CC3)n2)n2ccccc12,max activity,at 19.5 µM unless noted,-19.1% [at 10 µM]
Cc1ccc(-c2cc(O)c3c(c2)CN(C(=O)CCN2CCCO2)CCO3)s1,max activity,at 19.5 µM unless noted,12.4% [at 10 µM]
O=C1CNC[C@@H]2[C@H](c3ccc(C#Cc4cccnc4)cc3)[C@H](CO)N12,max activity,at 19.5 µM unless noted,16.3%
N#Cc1ccc(-c2ccc([C@@H]3[C@@H](CO)N4C(=O)CNC[C@H]34)cc2)cc1,max activity,at 19.5 µM unless noted,33.8%
O=S1(=O)c2ccccc2C2(CCN(CC3CC3)C2)N1Cc1ccc(F)cc1 (stereo unspecified),max activity,at 19.5 µM unless noted,13.7%
CN(Cc1ccccn1)C(=O)C1=NOC2(CCN(S(=O)(=O)c3cccc(F)c3)C2)C1 (stereo unspecified),max activity,at 19.5 µM unless noted,-20.7% [at 10 µM]
CC(C)n1c(C(=O)Nc2cccc(F)c2)nc2c1CCN(Cc1ccccc1)C2,max activity,at 19.5 µM unless noted,-15.6% [at 10 µM]
CCC(=O)N1CC(=O)N2[C@H](CO)[C@H](c3ccc(C#CCC(C)C)cc3)[C@H]2C1,max activity,at 19.5 µM unless noted,13.7%
O=C1CNC[C@@H]2[C@H](c3ccc(C#Cc4cccnc4)cc3)[C@@H](CO)N12,max activity,at 19.5 µM unless noted,-12.5% [at 0.16 µM]
COC1CCCC(C(=O)N2CCC3(CC2)C(=O)Nc2ccc(-c4ccc(C(C)=O)cc4)cc23)C1 (stereo unspecified),max activity,at 19.5 µM unless noted,-15.4% [at 10 µM]
CC(C)CC#Cc1ccc([C@H]2[C@@H](CO)N3C(=O)CN(C(=O)c4cccc(F)c4)C[C@H]23)cc1,max activity,at 19.5 µM unless noted,19.6%
CC(C)CC#Cc1ccc([C@@H]2[C@H](CO)N3C(=O)CN(C(=O)c4cccc(F)c4)C[C@@H]23)cc1,max activity,at 19.5 µM unless noted,12.3% [at 1.2 µM]
CC(C)CC#Cc1ccc([C@H]2[C@@H](CO)N3C(=O)CN(C(=O)Nc4cc(F)ccc4F)C[C@H]23)cc1,max activity,at 19.5 µM unless noted,17.1%
CC(C)CC#Cc1ccc([C@H]2[C@H]3CN(C(=O)Nc4cc(F)ccc4F)CC(=O)N3[C@H]2CO)cc1,max activity,at 19.5 µM unless noted,31.4%
COc1ccc(CN2CCC3(CC(n4cnnc4)CO3)C2)cc1 (stereo unspecified),max activity,at 19.5 µM unless noted,41.3%
O=C(Cc1cccnc1)N1CC(=O)N2[C@H](CO)[C@H](c3ccc(C#CC4CCCCC4)cc3)[C@@H]2C1,max activity,at 10 µM,-8.18%
same,max activity,at 19.5 µM,7.75%
O=C(CC(F)(F)F)N1C[C@@H]2[C@H](c3ccccc31)[C@H](CO)N2CC1CCOCC1,max activity,at 19.5 µM unless noted,-6.58% [at 5 µM]
CN(C)C(=O)c1ccc(-c2ccc([C@H]3[C@H](CO)N4C(=O)CN(C(=O)CC5CC5)C[C@@H]34)cc2)cc1,max activity,at 19.5 µM unless noted,-9.43% [at 0.3 µM]
O=C(C1CCCCC1)N1[C@H](CO)[C@@H]2c3ccccc3N(S(=O)(=O)c3ccccc3)C[C@@H]21,max activity,at 19.5 µM unless noted,10.6% [at 5 µM]
CN(C)C(=O)c1cccc(-c2ccc(C3[C@H]4CNC[C@@H]3N4Cc3ccccc3C(F)(F)F)cc2)c1 (stereo partly specified),max activity,at 19.5 µM unless noted,-11.4%
COc1ccc(C#Cc2ccc3c(c2)[C@H]2[C@H](CCN2C(=O)c2cnccn2)[C@H](CO)N3)cc1,max activity,at 19.5 µM unless noted,21.9%
COCC(=O)N1CC(=O)N2[C@H](CO)[C@@H](c3ccc(-c4ccncc4)cc3)[C@H]2C1,max activity,at 19.5 µM unless noted,9.86% [at 2.6 µM]
CC(C)c1ccc(C(=O)N=C(N)N)cc1S(C)(=O)=O,max activity,at 19.5 µM unless noted,-6.61% [at 10 µM]
O=C1CNC[C@H]2[C@@H](c3ccc(C#Cc4cccnc4)cc3)[C@@H](CO)N12,max activity,at 19.5 µM unless noted,-4.61% [at 1.2 µM]
NCCCCCCNS(=O)(=O)c1ccc2c(Cl)cccc2c1,max activity,at 19.5 µM unless noted,-5.19% [at 10 µM]
NC(=O)CN1CCOCCOCCN(CC(N)=O)CCOCC1,max activity,at 19.5 µM unless noted,5.9% [at 5 µM]
COCCN(CCOC)C(=O)c1cc2c(c3ccccc3n2CC2CC2)n1-c1ncccn1,max activity,at 19.5 µM unless noted,18%
CN(C)S(=O)(=O)N1C[C@@H]2CN(Cc3ccoc3)CCO[C@H]2C1,max activity,at 19.5 µM unless noted,-18.6%
COC[C@H]1CN(C)C[C@]12CCN(C(=O)c1cc3ccccc3s1)C2,max activity,at 19.5 µM unless noted,11.6%
O=S1(=O)c2ccccc2OCC2(CCN(Cc3ccccc3)CC2)CN1CC1CC1,max activity,at 19.5 µM unless noted,19.2%
CCN1[C@@H]2CCN(C(=O)CC3CC3)CC[C@@H]2Oc2ccccc2S1(=O)=O,max activity,at 19.5 µM unless noted,19.2% [at 1.2 µM]
O=C(NCc1cncc2c1CCN(Cc1cccc(F)c1)C2)C1CC1,max activity,at 5 µM,9.94%
same,max activity,at 19.5 µM,14%
CC(=O)N1CCN(C(C)C)C(c2nnc3ccc(C(=O)N4CCCC4)cn23)C1 (stereo unspecified),max activity,at 19.5 µM unless noted,-12.1% [at 10 µM]
